High-throughput results: PubChem BioAssay, several laboratories
This is a sample that favours compounds with a hit; in the whole collection about 4.5% have one here.
Beta apoptosis = inhibitors of cytokine-induced beta cell apoptosis, primary screen, luminescence | INS-1E cytokine-induced death, ATP luminescence, 48 h; percent of positive-control rescue, neutral wells zero | protection from apoptosis, % (no concentration beside the values) | hit rate 0.8% among 300,000 | AID 435005, 2010;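 active = Every replicate reaches about 75%, or at least half do and their mean reaches it too, limit read from the data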;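 also: 0% = cytokine-treated negative control wells and 100% = positive control rescue; higher means more ATP so stronger rescue from cytokine killing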
CSC inhib = cancer stem cell viability inhibitors, primary screen, luminescence; cancer stem cell-like cells viability; hit rate 1.1% among 300,000; inhibition, % at 7.5 µM; in the data active = inhibition above about 75%; tested in HMLE shEcad cells
697 NFkB inh = inhibitors of PMA/ionomycin-induced NF-kB reporter, 697 cells, primary screen, B-cell NF-kB inhibitor project, cell-based, luminescence, uHTS. 697 B-cell NF-kB luciferase reporter, 16 h. hit rate 0.33% among 330,000. inhibition, % at 4 µM. AID 435022, 2010; in the data active = inhibition above about 35%
Jurkat NFkB inh = inhibitors of induced NF-kB luciferase reporter, primary screen, TCR NF-kB activation inhibitor project, cell-based, luminescence, uHTS; Jurkat, PMA/ionomycin-induced NF-kB luciferase reporter; inhibition, % at 4 µM; hit rate 0.53% among 330,000; in the data active = inhibition above about 50%
Mdm2 MdmX PPI = inhibitors of human Mdm2-MdmX association, primary screen, cell-based, luminescence, split luciferase, SaOS-2, uHTS; inhibition, % at 8 µM; SaOS-2 split-luciferase Mdm2/MdmX complementation; Protein Mdm4 (Homo sapiens) + E3 ubiquitin-protein ligase Mdm2 (Homo sapiens), …; hit rate 3% among 330,000; AID 485346, 2010;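 active = inhibition of at least 50% at 8 µM in the primary screen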
Gli-Sufu antag = Gli-Sufu pathway antagonists, primary screen, luciferase luminescence, Sufu-KO-LIGHT cells, uHTS. AID 588413, 2011. hit rate 0.74% among 340,000. Sufu-KO-LIGHT fibroblasts, Gli luciferase reporter luminescence. inhibition, % at 5 µM;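 active = inhibition above about 55%, limit read from the data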;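 also: 0% = DMSO-treated cells and 100% = wells with medium but no cells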
Mdm2-MdmX conf = Mdm2-MdmX complex disruptors, retested hits, confirmation, luminescence, single concentration. shares compounds with Mdm2 MdmX PPI. Mdm2-MdmX binding, luminescent assay. inhibition, % at 8 µM. hit rate 55% among 10,000. AID 489028, 2010; in the data active = inhibition above about 40%
FLuc counter = full-length luciferase signal inhibition, confirmation, counter-screen for Mdm2/MdmX interaction inhibitor project, cell-based, single concentration, SaOS-2; shares compounds with Mdm2 MdmX PPI; SaOS-2 full-length luciferase counterscreen, luminescence; inhibition, % at 8 µM; hit rate 77% among 6,200; AID 504607, 2011;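 active = mean inhibition at 8 µM reaching about 37%, which flags the compound as non-specific, limit read from the data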;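 also: p53-null SaOS-2 cells with luciferase driven by a doxycycline-inducible promoter; compound on cells about two nights before reading with doxycycline added after day one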
The depositor's hits bear a star; nt = no result shown.

SMILES	Beta apoptosis	CSC inhib	697 NFkB inh	Jurkat NFkB inh	Mdm2 MdmX PPI	Gli-Sufu antag	Mdm2-MdmX conf	others
O=C(CCNC(=O)c1ccccc1Cl)Nc1cccc(S(=O)(=O)N2CCCC2)c1	0	8	-1	-7	-3	-2	nt
Cc1cc(C)cc(NC(=O)Nc2c(Br)cnn2C)c1	nt	nt	11	-10	3	6	nt
COc1ccccc1CNC(=O)CCNS(=O)(=O)/C=C/c1ccc(C)cc1	0	-9	2	-9	14	-2	nt
CN(C)CCCN(C(=O)c1ccc(S(=O)(=O)N(C)C)cc1)c1nc2cc3c(cc2s1)OCO3	-4	-7	0	-14	4	33	nt
CN(C)S(=O)(=O)c1cccc(NC(=O)CSc2cccc3cccnc23)c1	nt	84*	3	3	97*	17	49*	FLuc counter=17
CCOc1ccccc1N1CCN(C(=O)c2ccncc2)CC1	nt	nt	-22	-22	-3	2	nt
O=C(CC1C[C@H](C(=O)N2CCOCC2)[C@@]2(CCC3CCCC3)c3[nH]c4ccccc4c3CCN2C1=O)NCCC1=CCCCC1 (stereo partly drawn)	5	nt	4	7	60*	1	-16
CC(C)(C)NC(=O)CSc1nnc(-c2ccncc2)n1Cc1ccccc1	-2	-6	-11	0	-25	1	nt
COC(=O)CCC(C)C1CCC2C3CCC4CC(O)CCC4(C)C3CC(O)C12C (stereo not drawn)	nt	nt	nt	nt	nt	7	nt
CCC(=O)N1CCN(c2ccc(NC(=O)c3ccc([N+](=O)[O-])o3)cc2)CC1	nt	nt	nt	nt	nt	9	nt
CN(C)S(=O)(=O)c1ccc(-c2csc(N/N=C/c3ccc(O)cc3)n2)cc1	14	130*	2	21	100*	12	83*	FLuc counter=38*
C=CCn1c(SCC(=O)Nc2ccc(F)cc2F)nc2c([nH]c3ccccc32)c1=O	-2	-15	-10	2	65*	0	52*	FLuc counter=27
CC(NCCCOc1cccc2ccccc12)c1ccccc1 (stereo not drawn)	nt	nt	15	-3	58*	18	22
CN(C(=O)COc1ncnc2sccc12)C1CCCCC1	-2	nt	22	2	20	8	nt
O=C(CSc1ncnc2c1nnn2Cc1ccccc1F)NCC1CCCO1 (stereo not drawn)	-8	7	14	1	-6	7	nt
O=C(Nc1ccccc1Cl)Nc1ccccc1Cl	7	1	-2	-14	15	-13	nt
Nc1ccc(S(=O)(=O)Nc2nc3ccccc3o2)cc1	-8	-6	-10	-17	10	4	nt
O=C(CNC(=O)c1ccc(F)cc1)N/N=C/c1cccnc1	-6	nt	17	14	18	7	nt
O=C(Nc1c(F)cccc1F)c1cnc(N2CCN(c3ccccn3)CC2)c2ccccc12	11	20	16	20	57*	11	32
COc1cc(OC)c(OC)cc1CCC(C)NCCC(c1ccccc1)c1ccccc1 (stereo not drawn)	21	16	-5	4	64*	2	50*	FLuc counter=60*
CCCNC(=O)NC(=O)CSc1nc2ccccc2c(=O)n1Cc1ccncc1	3	-1	7	14	23	0	nt
Cc1ccc(/C(N)=N/OC(=O)Oc2ccccc2)cc1	7	4	13	-8	8	-4	nt
O=C(Cn1ncc(Cl)c(Cl)c1=O)Nc1ccc2c(c1)OCO2	-7	nt	-2	-1	100*	-4	83*	FLuc counter=57*
COc1ccc2c(c1)c1ccc3c(c1n2C)C(=O)C=CC3=O	nt	nt	-35	14	93*	-4	74*	FLuc counter=58*
COc1cc2c(cc1OC)C(C)N(C(=O)c1cc3c(C)cc(C)cc3[nH]1)CC2 (stereo not drawn)	6	62	-6	39	67*	1	73*	FLuc counter=48*
SMILES	Beta apoptosis	CSC inhib	697 NFkB inh	Jurkat NFkB inh	Mdm2 MdmX PPI	Gli-Sufu antag	Mdm2-MdmX conf	others
COc1cccc(C(=O)N/N=C/c2ccc(OC)c(COc3ccccc3C(N)=O)c2)c1	-3	17	14	-1	22	nt	nt
O=C(NNC(=O)c1ccccc1OCc1ccccc1)c1ccccc1O	86*	-10	-39	8	64*	14	70*	FLuc counter=35
COc1ccc(C2=Nn3c(nnc3-c3ccccc3F)SC2)cc1OC1CCOC1 (stereo not drawn)	10	41	-14	-19	70*	13	63*	FLuc counter=33
COCCSc1nnc(NC(=O)C2CC(=O)N(C3CCCC3)C2)s1 (stereo not drawn)	-2	nt	21	4	-10	3	nt
C=C(CCC(=O)c1ccccc1)C(=O)c1ccccc1	-1	48	nt	nt	nt	3	nt
COc1ccc2nc(Nc3nc(CSc4nnnn4-c4ccccc4)cc(=O)[nH]3)nc(C)c2c1	3	47	-3	-9	49	14	nt
CCOC(=O)CSc1nc2ccc(C)cc2cc1C#N	-1	8	-110	-147	-157	-4	nt
Cc1cccc(Nc2nc(N3CCCCC3)nc(N3CCCCC3)n2)c1	16	60	8	-3	5	-8	nt
CC[n+]1c(/C=C(\C)SC)sc2ccccc21	0	6	17	3	36	4	nt
Cc1cc(C(=O)OCC(=O)c2cccs2)ccc1[N+](=O)[O-]	nt	nt	8	5	6	-5	nt
CCOC(=O)C1CCCN(CC(O)COc2ccccc2C(C)=O)C1 (stereo not drawn)	nt	-7	9	-8	15	6	nt
Cc1ccc(N=Cc2c(O)n(-c3ccc4c(c3)OCO4)c(=O)c3ccccc23)cc1	59	22	11	5	69*	-24	42*	FLuc counter=36*
C/C(=N/NC(=O)CCC(=O)Nc1ccc(Br)cc1)c1ccc(Br)cc1	-4	-2	13	-4	51*	8	7
